# Assay results from PubChem BioAssay (NCATS).
# Results filed as inconclusive are left out. Entries that show only a call come without a potency. The source made the active and inactive calls. Calls follow the shape of the dose curve; as a rule, active = well fitted inhibition curve with a large enough effect; inconclusive = small, poorly fitted or top-dose-only effect, or effect the other way; inactive = flat fitted curve, though single readings scatter.
# Target: Ubiquitin carboxyl-terminal hydrolase 2 (Homo sapiens) (UniProt O75604)
# Experiment: qHTS Validation Assay for Inhibitors of Ubiquitin-specific Protease USP2a Using CHOP2 as the Reporter (AID 463106)
# Conditions: USP2a cleavage of CHOP2 reporter, enzymatic; series mostly up to 38.3 µM
# Excerpt: NIH Molecular Libraries Screening Centers Network [MLSCN]
# NIH Chemical Genomics Center [NCGC]
# PI Name: Nicholson, Ben. Progenra Inc, Malvern, PA
# Homeostasis of cellular proteins is maintained through a combination of synthesis and degradation. The pathway that accounts for the majority of protein degradation is the ubiquitin-proteasomal pathway. Ubiquitin (Ub) is highly conserved in all cells and the generation of a multi-Ub chain typically targets proteins for degradation by the proteasome. However, ubiquitination is highly reversible and dynamic. Deubiquitination, the reverse process, is catalyzed through the action of enzymes referred to as isopeptidases or deubiquitinating enzymes (DUBs). This group of enzymes is collectively responsible for maintaining adequate pools of free ubiquitin and regulating the ubiquitination status of cellular proteins. The class of DUBs referred to as the ubiquitin-specific proteases (USP) family functions endoproteolytically to cleave Ub chains from a wide range of protein substrates. USP2a deubiquitinates fatty acid synthase (FASN) which has recently been identified as an emerging oncology target. To identify inhibitors of USP2a a cell-free assay was employed.
# The reporter enzyme chosen is an enterokinase called CHOP2, which is activated when the Ub is cleaved by USP2. The free and now activated reporter can subsequently act on its reporter substrate. […] The assay was developed by Progenra, Inc. and has been licensed for sale by LifeSensors, Inc. as Ub-CHOP2-Reporter-Kit (#PR1101).
# NCGC Assay Protocol Summary:
# The assay buffer, prepared fresh at the day of the assay, contains 20mM Tris-HCl pH 8.0, 2mM CaCl2, 2mM beta-Mercaptoethanol, 0.05% CHAPS. 3ul of 20nM (10nM final) USP2 core, which is stored on ice, is dispensed into a medium-binding black solid Kalypsys 1,536 well plate using the Kalypsys dispenser. The assay plate is then pinned with 23nL compound with the Kalypsys pintool in columns 5-48. The controls are pinned as follows: column 1 two-fold dilutions of 2M NEM in duplicate; column 2 2M NEM (final concentration 38.2mM); column 3&4 DMSO. The assay plate is incubated at RT for 30min. Subsequently, 1.5uL of 100nM (25nM final) Ub-CHOP2 and 1.5uL of 100nM (25nM final) Reporter Substrate (both stored on ice and protected from light) were dispensed into the plate using the Kalypsys dispenser. Plates were read after 60min RT incubation on a ViewLux (Perkin Elmer) plate reader using the following wavelengths Ex 485nm /Em 531nm.
# Data were normalized to the to AC100 inhibition (NEM). Concentration-response curves were fitted to the normalized data and the concentration-response curves were then classified based on curve quality (r2), response magnitude and degree of measured activity. The time zero reading was used to flag fluorescence artifacts.
# Keywords: ubiquitination, deubiquitination, proteases, profluorescent, MLSMR, MLPCN, NIH Roadmap, qHTS, NCGC
# Potency is read from the fitted curve at half-maximal effect.
# Ubiquitin carboxyl-terminal hydrolase 2 (Homo sapiens), sequence (O75604 whole entry, looked up): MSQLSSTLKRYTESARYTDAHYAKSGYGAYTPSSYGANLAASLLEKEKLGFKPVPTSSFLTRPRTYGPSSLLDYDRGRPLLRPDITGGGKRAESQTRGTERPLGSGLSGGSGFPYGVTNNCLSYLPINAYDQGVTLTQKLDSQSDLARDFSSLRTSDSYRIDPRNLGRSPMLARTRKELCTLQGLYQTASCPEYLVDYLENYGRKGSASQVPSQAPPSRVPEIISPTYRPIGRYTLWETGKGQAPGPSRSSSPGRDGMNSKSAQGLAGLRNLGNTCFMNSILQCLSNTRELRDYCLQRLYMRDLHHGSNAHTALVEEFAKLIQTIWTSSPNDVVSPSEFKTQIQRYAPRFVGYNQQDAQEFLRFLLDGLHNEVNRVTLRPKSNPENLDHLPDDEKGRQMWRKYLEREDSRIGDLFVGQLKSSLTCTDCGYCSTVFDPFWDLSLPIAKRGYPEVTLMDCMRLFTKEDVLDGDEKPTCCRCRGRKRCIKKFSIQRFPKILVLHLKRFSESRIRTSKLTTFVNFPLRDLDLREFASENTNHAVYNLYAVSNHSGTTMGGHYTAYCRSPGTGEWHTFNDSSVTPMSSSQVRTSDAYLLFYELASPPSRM
row,SMILES,Potency
1,O=Nc1c(-c2c(O)[nH]c3ccccc23)[nH]c2ccccc12,inactive
2,CC[N+](CC)(CC)CC,inactive
3,O=C1c2ccccc2C(=O)c2c(NCCc3ccc(O)cc3)ccc(NCCc3ccc(O)cc3)c21,inactive
4,CCc1ccc(/C=C2/SC(=S)NC2=O)cc1,inactive
5,Cc1cccc(/C=C/c2ccccc2)n1,inactive
6,C[C@H](Cc1ccccc1)Nc1ncnc2c1ncn2[C@@H]1O[C@H](CO)[C@@H](O)[C@H]1O,inactive
7,Oc1cc2c(c(Cl)c1O)CCNCC2c1ccccc1 (stereo not drawn),inactive
8,C1CCC(N=C(NC23CC4CC(CC(C4)C2)C3)N2CCOCC2)CC1,inactive
9,N#C/C(=C\c1ccc(O)c(O)c1)C(=O)Nc1ccccc1,inactive
10,S=C(Nc1ccccc1)Nc1nccs1,inactive
11,N.N.O=C(O)C1(C(=O)O)CCC1.[Pt+2],inactive
12,CN1C2CCCC1CC(NC(=O)c1nn(C)c3ccccc13)C2 (stereo not drawn),inactive
13,Nc1c(S(=O)(=O)O)cc(Nc2ccc(Nc3nc(Cl)nc(Nc4ccc(S(=O)(=O)O)cc4)n3)c(S(=O)(=O)O)c2)c2c1C(=O)c1ccccc1C2=O,4.65 µM (active)
